# Tested on: THRa homodimer (NR concentration 90 nM)
# Assay: PBM binding z-score (relative to random genomic background probes); higher = stronger binding; sequences stand for … in GC…GCGATTGACAGCGTAGAATGAAGG
# Procedure, shortened: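 Random background probes are the reference for binding z-scores. These scores derive from regression-normalized fluorescence on custom Agilent 4×180K protein-binding microarrays incubated 1 h with ligand-free nuclear receptor dimers. Binding was detected with antibodies against each partner (one per run).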
row,Sequence,PBM binding z-score
1,GCAGACAGGTGAAACGCAGGTAGCTCAGGGTGGC,-0.86
2,AGAATGAGGTTAGGATCAGGGAAACAGAATACAT,0.948
3,CAAACTAGGTCACCGGAAGGTCACAGTCCGCATG,3.69
4,TGAATCAGGTTAAAGATCAGGGAACGTGGCGTCG,-0.365
5,ATCGAAAGGTCGAGGTGAGTAAAGAGAAAGGGAA,0.539
6,GCATATAGGTAATACCAGGTGAAAGTCCGATTGT,0.748
7,CCGACTGGGGCAGAAAGGTAACCATACCATCCGG,-0.606
8,TCTTGTAGATCAACAGGAGGTTAAGAAAGATCGA,-0.703
9,GCTGCTAGGTCAACTAATGGTCAGCTAAAGCTCG,0.777
10,GCGACTGGGGCAAGGCAGGTTACCATAAGGTTGG,0.0224
11,ATATGTAGGTTAACGGGTCATTCAGTTTGCGCAT,0.71
12,GCTCGGAGAACAAGGTCAGAGCTTTGTCCGTAGA,0.95
13,CCTTACGGGTCCCGAGGTTATAGCACGACGAGCG,0.132
14,CCTTACGGGTCACGAGGTTATATCACGACGAGCG,1.34
15,GATCGGAGGACAAGGTCAGAGCTTTGTCCGTAGA,1.33
16,ATATGTAGGTTACATACGGGTCATTCAGGCTATG,0.593
17,GCAAACAGGTGAAACGCAGGTAACTCAGGGTGGC,-0.516
18,TCTTGTAGATCAACAGGAGGTCAAGAAAGATCGA,0.86
19,TGAATGAGGTTAAAGATCAGGAAACGTGGCGTCG,0.21
20,GCTGCTATGTCAACTGATGGTCAGCTAAAGCTCG,-1.13

row,Sequence,PBM binding z-score
1,TAGCCTAGTTCAGATCGGGCCAGTATACGCTATA,-0.553
2,TCTTGTAGATCACCAGGAGGTTAAGAAAGATCGA,-0.466
3,TGAATGAGGTTAAAGATCAGGGATCGTGGCGTCG,0.0472
4,TAGCCTAGGTCAGATCTGGCCAGTATACGCTATA,-0.423
5,TAGCCTAGGTCATGGGCCACTATACCACGCGAAC,1.57
6,GCTGCTAGGTCAACTGATGGACAGCTAAAGCTCG,0.89
7,CGTCCAAGGTCATAGGACGTCAGTGAAGACAGAT,2.24
8,CGTGCAAGGTCAAGGTCAGTGAAAGAGACTCGAA,3.18
9,ACTTACGGGTCAACGTGGTTATAGCACGCGTATA,0.124
10,ACTAGCAGGCCAACGGTCACTCAAGATTAGTCCG,-0.434
11,ATCGAAAGGTCGTAGGTGAGTATACCCACCCGAA,0.0179
12,CCAACTGGGCCATCAGGTCATTGATATCAACGTT,3.32
13,CGTCCAAGGTCATAGGCGGTCAGTGAAGACAGAT,2.21
14,CCGACTAGGTTATGGGGCATTCAGGCAACGGTGA,0.24
15,TTACCAAGGTGGAAGGTCGTTGATGCACGCCTTG,-0.0203
16,CGTACAAGGTCAGCAGGTCAGTGAAAGCGACGTG,2.42
17,CCTACTGGGCCATAAAGGTCATTGATGCCGATAA,0.441
18,ATCGAAAGGTCGAAGGTGAGTAAACCCACCCGAA,0.0401
19,AGTCAAAATTCAGGACGAGGTAACGTAAAGCACG,1.64
20,GATACATGGTCAGCTAGAGGCCAGAGTATGGAAA,-1.01
